VACV Venus inh: vaccinia inhibition (Venus reporter); Vaccinia virus Venus reporter expression, fluorescence; Potency, µM (titrated, usually from 36.5 µM), without a hit: at the top dose activity change, negative = inhibition, actives largely listed as inhibitors; actives 0.46% (n = 330,000); AID 720580; calls by dose curve; tested in A549 cells; further: potency means the concentration at half of the fitted maximal effect; nearly all actives have a fitted effect of over 30% in size
FMDV antiviral: antivirals against foot and mouth disease virus. actives 1.2% (n = 410,000). FMDV antiviral cell-based qHTS. AID 1159524. Potency, µM (titrated, usually from 57.9 µM), for inactives: at the top dose activity change, negative = inhibition, hits mostly inhibitors; calls by dose curve; tested in HEK293T cells; further: read-out not given here; potency means the concentration at half of the fitted maximal effect; nearly all actives have a fitted effect of over 45% in size
Vaccinia mCherry: vaccinia inhibition (mCherry reporter); Vaccinia virus mCherry reporter infection, fluorescence; Potency, µM (titrated, usually from 36.5 µM), inactives show at the highest dose activity change, negative = inhibition, most hits filed as inhibitors; actives 0.63% (n = 310,000); AID 720579; calls by dose curve; tested in A549 cells; further: potency means the concentration at half of the fitted maximal effect; nearly all actives have a fitted effect of over 35% in size
Marburg entry inh: blocks Marburg virus binding to or entry into cells | Marburg virus pseudotyped entry inhibition, cell reporter | Potency, µM (titrated, usually from 37.8 µM), for inactives: top-dose activity change, negative = inhibition, hits mostly inhibitors | actives 1.8% (n = 300,000) | AID 540276; calls by dose curve; tested in HEK293 cells; further: potency means the concentration at half of the fitted maximal effect
LASV entry inh: inhibitors of Lassa virus binding or cell entry; Potency, µM (series often up to 37.9 µM), inactives show at the top dose activity change, negative = inhibition, hits mostly inhibitors; actives 1.2% (n = 300,000); Lassa virus pseudotype entry inhibition, cell reporter; calls by dose curve; tested in HEK293 cells; further: potency means the concentration at half of the fitted maximal effect; nearly all actives have a fitted effect of over 50% in size
HCMV antiviral: inhibitors of human cytomegalovirus; HFF cells, HCMV-luciferase reporter, 72 h; active compounds read low; activity change, negative = inhibition, % at 57.5 µM; actives 4.5% (n = 410,000); AID 1259415; in the data active means activity change below about -60%; inconclusive means no clear call, values can overlap the other calls; inactive means above about -39%
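Luciferase read-out from HCMV-luciferase-infected HFFs (MOI 1 PFU/cell) 72 h post infection at 37C; compounds added after 16 h cell attachment; activity normalized between buffer-only basal and Salinomycin (10uM) inhibitor controls.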
* hit, by the source's call; [ ] = dose if it differs, or a comment. Sampled rows, rich in hits. Any-hit rate of the full collection: about 6.5%. On the % scale 0 is the no-effect control and ±100 the full control effect.

For Nc1nnc(Cc2ccc(Cl)cc2Cl)s1 the results were VACV Venus inh -9%, FMDV antiviral -15%, Vaccinia mCherry -23%, Marburg entry inh 2%, LASV entry inh 24% and HCMV antiviral 14.
Screening C=CCC1(CC=C)CCCN1C(=O)c1cc(COc2cccc(C(F)(F)F)c2)on1 returned VACV Venus inh -14%, FMDV antiviral -24%, Vaccinia mCherry -1%, Marburg entry inh 10µM* and LASV entry inh inconclusive.
`OCCNCc1c(OCc2ccc(Cl)cc2)ccc2ccccc12` gave VACV Venus inh -19%, FMDV antiviral -21%, Vaccinia mCherry -37%, Marburg entry inh 5.6µM*, LASV entry inh inconclusive and HCMV antiviral -79*.
`COc1ccc2c(c1)-c1nc(-n3ncc(C(=O)N(C)CC4CCCN(C)C4)c3C3CC3)ncc1CC2` (configuration not stated) gave VACV Venus inh -3%, FMDV antiviral 0% and Vaccinia mCherry -12%.
Screening c1ccc2c(c1)nc(N1CCOCC1)c1ccccc12 returned VACV Venus inh -12%, FMDV antiviral 5%, Vaccinia mCherry inactive, Marburg entry inh -20%[46.1 µM], LASV entry inh -30%[46.1 µM] and HCMV antiviral -38.
For Cc1ccccc1Nc1nnc(-c2ccc(C)c(S(=O)(=O)N3CCCCC3)c2)c2ccccc12 the results were VACV Venus inh -12%, FMDV antiviral 0%, Vaccinia mCherry inconclusive, LASV entry inh inconclusive and HCMV antiviral -63*.
`O=C(CSc1nnc(-c2ccccc2)c(-c2ccccc2)n1)NC1CCCC1` gave VACV Venus inh -5%, FMDV antiviral -11%, Vaccinia mCherry -2%, LASV entry inh 5%[46.1 µM] and HCMV antiviral 0.
For CN(Cc1nccn1C)C(=O)c1cc(COc2ccc3ncccc3c2)on1 the results were VACV Venus inh -4%, FMDV antiviral inconclusive, Vaccinia mCherry inconclusive, Marburg entry inh inconclusive, LASV entry inh -16%[46.1 µM] and HCMV antiviral -31.
`Cc1ccc(C(C(=O)NCC2CCCO2)N(C(=O)c2snc(C(N)=O)c2N)c2ccc(F)cc2)o1` (configuration not stated) gave VACV Venus inh 14%, FMDV antiviral -14%, Vaccinia mCherry -10%, Marburg entry inh inconclusive, LASV entry inh inconclusive and HCMV antiviral -75*.
For CCc1ccc2nc(N(Cc3cccnc3)C(=O)Cc3ccccc3)sc2c1 the results were VACV Venus inh -7%, FMDV antiviral 31%, Vaccinia mCherry inactive, LASV entry inh 7%[46.1 µM] and HCMV antiviral 18.
For COc1ccc(CCNc2nc(-c3ccccn3)cs2)cc1OC the results were FMDV antiviral -14% and HCMV antiviral 0.
CC(C)(C)OC(=O)N1CCN(C(=O)Cn2cc(CCO)nn2)CC1 was read as VACV Venus inh -5%, FMDV antiviral -2%, Vaccinia mCherry -14% and HCMV antiviral 64.
Cc1cc(NC(=O)CSc2ccc(-c3nc4cc(C)c(C)cc4[nH]3)cn2)no1 was read as FMDV antiviral 48%, Marburg entry inh inconclusive and LASV entry inh -2%.
For COc1ccc(C(C)NCCC(c2ccc(OC(C)C)cc2)c2ccccc2OC)cc1 (configuration not stated) the results were VACV Venus inh 11µM*, FMDV antiviral -24%, Vaccinia mCherry inconclusive, Marburg entry inh inconclusive, LASV entry inh -26%[46.1 µM] and HCMV antiviral -97*.
CC1(c2ccc3ccccc3c2)NC(=O)N(CC(=O)Nc2cccc(S(=O)(=O)N3CCOCC3)c2)C1=O (configuration not stated) was read as VACV Venus inh -4%, FMDV antiviral 35µM*, Vaccinia mCherry -19%, Marburg entry inh inconclusive, LASV entry inh 0% and HCMV antiviral inconclusive.
For CC(=O)[C@H]1CC[C@H]2[C@@H]3CC=C4C[C@@H](OS(=O)(=O)O)CC[C@]4(C)[C@H]3CC[C@]12C the results were VACV Venus inh -10%, FMDV antiviral -19%, Vaccinia mCherry -8% and HCMV antiviral -71*.
For COc1ccc(N(C(=O)c2ccccc2C)S(=O)(=O)c2ccc(C)cc2)cc1 the results were VACV Venus inh -10%, FMDV antiviral 2%, Vaccinia mCherry -20%, LASV entry inh inconclusive and HCMV antiviral -20.
`Cc1cccc(-c2nc(CSc3nncn4c3cc3oc(C)cc34)c(C)o2)c1` gave VACV Venus inh -3%, FMDV antiviral 6%, Vaccinia mCherry -7%, LASV entry inh 17%[46.1 µM] and HCMV antiviral -6.
For O=C(NN=Cc1cc([N+](=O)[O-])ccc1O)c1cccc2ccccc12 the results were VACV Venus inh inconclusive, FMDV antiviral -4%, Vaccinia mCherry inconclusive, Marburg entry inh 10µM*, LASV entry inh 7.1µM* and HCMV antiviral 0.
Screening Cc1cccc(NC(=O)Cn2c(=O)n(CCCS(=O)(=O)C3CCCCC3)c(=O)c3ccccc32)c1 returned VACV Venus inh -5%, FMDV antiviral -7%, Vaccinia mCherry -10%, Marburg entry inh 1%[46.1 µM], LASV entry inh -6%[46.1 µM] and HCMV antiviral -8.
For COc1ccc2ccccc2c1CNCc1ccc(C)cc1 the results were VACV Venus inh 0%, FMDV antiviral -22%, Vaccinia mCherry -9%, Marburg entry inh 10µM*, LASV entry inh -6%[46.1 µM] and HCMV antiviral 4.
`Cc1ccc2nc(-c3ccc(Br)cc3)cc(C(=O)NCC3CCCO3)c2c1` (configuration not stated) gave VACV Venus inh -17%, FMDV antiviral 7%, Vaccinia mCherry inactive and HCMV antiviral -100*.
For CCn1c(=O)c([N+](=O)[O-])c(N2CCN(Cc3ccc4c(c3)OCO4)CC2)c2ccccc21 the results were VACV Venus inh inconclusive, FMDV antiviral 32µM*, Vaccinia mCherry -24%, Marburg entry inh inconclusive, LASV entry inh inconclusive and HCMV antiviral -64*.
Cc1cc(NC(=O)CN2C(=O)CSc3ccc(S(=O)(=O)N(C)C)cc32)ccc1Br was read as VACV Venus inh -8%, FMDV antiviral -26%, Vaccinia mCherry -28%, LASV entry inh -7%[46.1 µM] and HCMV antiviral 0.
For CC(C)Oc1ccc(CNC(=O)c2cc3ccccn3n2)cc1 the results were VACV Venus inh -1%, FMDV antiviral 44%, Vaccinia mCherry -5%, LASV entry inh inconclusive and HCMV antiviral 115.
Screening CCOC(=O)c1c(C)oc2ncnc(N3CCN(c4cccc(Cl)c4)CC3)c12 returned VACV Venus inh -14%, FMDV antiviral 28µM*, Vaccinia mCherry -24%, Marburg entry inh 0%[46.1 µM], LASV entry inh -3%[46.1 µM] and HCMV antiviral -26.
For Cc1[nH][nH]c(=O)c1C(c1c(C)[nH][nH]c1=O)c1cn(Cc2ccc(Cl)c(Cl)c2)c2ccccc12 the results were VACV Venus inh -21%, FMDV antiviral inconclusive, Vaccinia mCherry -27%, Marburg entry inh 8.2µM*, LASV entry inh inconclusive and HCMV antiviral inconclusive.
Cc1ccc(C(NC(=O)NC(C)c2ccccc2)C(Cl)(Cl)Cl)cc1F (configuration not stated) was read as VACV Venus inh inconclusive, FMDV antiviral inconclusive, Vaccinia mCherry 22µM*, Marburg entry inh inconclusive, LASV entry inh inconclusive and HCMV antiviral -100*.
Cc1cccc(N2CCN(c3ccc4cc(S(=O)(=O)N5CCC(C)CC5)ccc4n3)CC2)c1C was read as VACV Venus inh -2%, FMDV antiviral -22%, Vaccinia mCherry -10%, LASV entry inh inconclusive and HCMV antiviral 21.
Screening COc1cccc(CNc2nc3cc(-c4ccc(OC)c(OC)c4)sc3c(=O)n2C)c1 returned VACV Venus inh -30%, FMDV antiviral inconclusive, Vaccinia mCherry -8% and HCMV antiviral 21.
